Pf gamet viab: late stage P. falciparum gametocyte viability inhibitors, primary screen, ATP luminescence, HTS. AID 743093, 2013. inhibition, % at 10.9 µM. P. falciparum stage V gametocytes, 24 h. hit rate 0.065% among 150,000;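 active means inhibition above the mean plus 3 SD of compounds within the control limits, set per campaign, cut at about 38% in these data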;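 further: 0% = DMSO wells and 100% = medium only without gametocytes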
Mcl1-Noxa inh: Mcl-1/Noxa binding inhibitors, primary screen, biochemical, TR-FRET, 1536-well; inhibition, % at 21.7 µM; AID 1022, 2008; TR-FRET Mcl-1/Noxa peptide binding, 2 h; Induced myeloid leukemia cell differentiation protein Mcl-1 (Homo sapiens), Q07820; hit rate 1.5% among 220,000;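 active means compounds that cut the protein-peptide binding signal by more than 50% relative to plate controls in a single-dose test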;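 further: His-tagged Mcl-1 with rhodamine Noxa BH3 peptide and terbium anti-His antibody; 0% = Mcl-1 plus Noxa peptide wells and 100% = peptide-only wells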
Target sequence (Q07820 whole entry, looked up): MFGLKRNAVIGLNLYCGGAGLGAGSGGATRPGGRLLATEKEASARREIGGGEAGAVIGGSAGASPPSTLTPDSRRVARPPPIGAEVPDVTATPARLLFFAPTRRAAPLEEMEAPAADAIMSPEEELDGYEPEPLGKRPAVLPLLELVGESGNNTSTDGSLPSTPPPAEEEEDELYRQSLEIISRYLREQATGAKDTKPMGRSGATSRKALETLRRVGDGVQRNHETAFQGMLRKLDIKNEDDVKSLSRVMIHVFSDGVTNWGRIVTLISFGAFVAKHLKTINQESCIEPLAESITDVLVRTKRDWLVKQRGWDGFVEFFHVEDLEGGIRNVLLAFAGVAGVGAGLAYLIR
Bim-Mcl-1: inhibitors of Bim peptide binding to Mcl-1, primary screen, biochemical, bead-based flow cytometry, multiplex; Bim peptide-Mcl-1 binding; hit rate 0.1% among 190,000; AID 1009, 2008; inhibition, % at 10 µM; Induced myeloid leukemia cell differentiation protein Mcl-1 (Homo sapiens), Q07820; in the data active means inhibition above about 40%;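 further: 0% = no compound tracer wells and 100% = peptide blocker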
Mcl1 Bid PPI: Mcl-1/Bid binding inhibitors, primary screen, biochemical, TR-FRET, 1536-well. TR-FRET Mcl-1/Bid-Dy647 peptide binding. Induced myeloid leukemia cell differentiation protein Mcl-1 (Homo sapiens), Q07820. inhibition, % at 21.7 µM. hit rate 0.97% among 220,000. AID 1021, 2008;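 active means compounds that cut the binding signal by more than half at the single screening dose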;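 further: His-tagged Mcl-1 with europium anti-His antibody binding Bid BH3 peptide; 0% = Mcl-1 plus peptide wells and 100% = peptide-only wells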
eIF4E 4G PPI: eIF4E–eIF4G protein interaction inhibitors, primary screen, biochemical, uHTS, TR-FRET, eIF4GI fragment; hit rate 0.37% among 220,000; Eukaryotic translation initiation factor 4E (Mus musculus) + Eukaryotic translation …; inhibition, % at 21.7 µM; TR-FRET eIF4E-eIF4GI(517-606) binding, 2 h;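 active means inhibition above about 30%, limit read from the data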;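 further: 0% = full FRET control wells and 100% = background wells lacking eIF4GI fragment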
14-3-3 Bad inh: inhibitors of 14-3-3 zeta/Bad binding, primary screen, biochemical, TR-FRET, bovine 14-3-3 zeta | TR-FRET 14-3-3zeta/Dy647-pBad peptide displacement, 1 h | 14-3-3 protein zeta/delta (Bos taurus), P63103 | hit rate 0.71% among 220,000 | AID 781, 2007 | inhibition, % at 21.7 µM;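 active means inhibition above about 70%, limit read from the data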;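 further: 0% = full 14-3-3 plus peptide FRET controls and 100% = background without 14-3-3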
An asterisk follows results filed as active; · = not tested or not shown; [ ] = dose if it differs, or a comment. Rows were chosen to be rich in hits. Some 2.7% of all compounds tested hit in one or more screens of this group.

SMILES	Pf gamet viab	Mcl1-Noxa inh	Bim-Mcl-1	Mcl1 Bid PPI	eIF4E 4G PPI	14-3-3 Bad inh
O=C1OCC2OC(O)C(O)C(O)C2OC(=O)c2cc(O)c(O)c(O)c2-c2c(O)c(O)c3oc(=O)c4c(c(O)c(O)c5oc(=O)c2c3c54)-c2c1cc(O)c(O)c2O (configuration not stated)	·	104.7*	·	-9.8	34.4*	75.2*
O=c1c2c3c(sc2n2c(=S)[nH]nc2n1-c1ccccc1)CCC3	24.2	9.8	·	-53.5	37.6*	-4.0
CNC(=O)NC(=O)COC(=O)c1ccccc1OCc1ccccc1	3.8	54.5*	-2.0	-12.8	1.3	-5.7
Cc1cccc(N2CCN(C(=O)Cn3sc4nc(C)cc(C)c4c3=O)CC2C)c1 (configuration not stated)	·	58.7*	-4.0	-51.8	9.8	-6.9
COc1cccc(OC)c1OCCCCCc1c(C)n[nH]c1C	5.3	21.8	0.0	29.4	4.4	80.8*
Cn1cccc1-c1cc(C(=O)N2CCc3c([nH]c4ccccc34)C2c2ccccn2)[nH]n1 (configuration not stated)	-5.2	15.6	0.0	-18.9	73.4*	-6.6
COC(=O)N/N=C\c1cccc(OC(=O)c2cccs2)c1	7.4	12.5	0.0	-11.9	-1.1	-14.4
CC(C)(O)C#Cc1ccc(CN2CCN(C3CCCCC3)C(CCO)C2)cc1 (configuration not stated)	-17.1	81.2*	0.0	-38.0	-0.1	-4.2
N#C/C(=C1/CCCCCN1)c1nc2ccccc2s1	·	2.6	-1.0	98.0*	2.0	-15.9
NNc1cc([N+](=O)[O-])cc2c1C(=O)N(Cc1ccccc1)S2=O (configuration not stated)	-34.0	58.1*	-5.0	-55.2	3.0	0.8
CCC(=O)Nc1ccc(C(=O)Cn2nc(C(=O)O)c3ccccc3c2=O)cc1	28.3	56.5*	0.0	-20.0	9.2	-5.5
Cc1ccc2nc(Cl)c(/C=N/NC(=O)[C@H]3C[C@@H]3c3ccccc3)cc2c1	14.6	6.2	-3.0	-2.3	4.2	-2.0
CCn1cc(C(=O)NCc2ccco2)c(=O)c2cc(S(=O)(=O)N3CCCC3)ccc21	0.1	-1.9	1.0	-1.9	3.3	0.3
Cc1oc2c(O)c(O)ccc2c(=O)c1-c1cnn(-c2ccccc2)c1	9.2	55.9*	0.0	-53.9	-15.4	-9.7
Cc1ccc(N=Nc2ccc(N)cc2C)c(S(N)(=O)=O)c1	·	51.9*	·	15.0	-4.7	3.1
COc1ccccc1CN=Cc1[nH]c2ccc(Br)c(Cl)c2c1O	-8.5	-0.2	-6.0	-58.8	-6.3	-0.7
C=CCSC1=N/C(=C\C=C\c2ccco2)C(=O)S1	·	75.8*	-6.0	31.9	7.7	10.0
O=C(Nc1nc2ccc([N+](=O)[O-])cc2s1)c1ccco1	35.9	55.8*	-1.0	16.6	4.0	49.1
Cc1ccc(C23CC4CC(CC(C(=O)NC(C(=O)O)C(C)C)(C4)C2)C3)cc1 (configuration not stated)	3.0	·	·	·	·	·
Cc1cc(N2CCN(c3ccccn3)CC2)n2cc(-c3ccccc3)nc2n1	0.9	5.2	0.0	-12.8	-11.2	-13.0
COc1ccc2[nH]c(C(=O)Nc3cccc(C)n3)cc2c1	2.2	12.9	·	-14.5	0.5	-0.9
COCCN1C(=O)/C(=C/c2ccc(N3CCCC3)cc2C)SC1=S	0.9	9.4	0.0	-34.1	3.4	-4.2
N/C(=N\OC(=O)COc1ccc2ccccc2c1)c1ccncc1	·	0.7	3.0	-12.6	2.6	-3.3
O=C(CSc1nc2[nH]ncc2c(=O)[nH]1)NCCc1ccccc1	-1.3	-0.4	-1.0	-10.3	0.4	-8.1
O=[N+]([O-])c1cc(/C=N/Nc2nc3ccccc3[nH]2)c(O)cc1O	-12.4	74.7*	0.0	-130.5	9.7	1.4
O=C(Nc1nc2ccc(Cl)cc2s1)C1CC1	-20.3	·	·	·	·	·
